According to PubChem BioAssay AID1159580 (chemical genetic matrix, 2015):
Where “and” joins values, the source holds several entries; their conditions need not be identical. Equal values may be shown once. The campaign covered roughly 5,500 compounds. About 2,000 (36%) were called active. Another 18% or so got no clear call; they are omitted. Cut-off read from the data, not from the text of the source: active = normalized growth mostly below about 0.91 (no sharp cut-off); inconclusive = no clear call, values can overlap the other calls; inactive = mostly above about 0.92. This is one part of the list.

Assay: chemical genetic growth profiling, strain panel (AID 1159580);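 note: tested at 20 µM; growth read once vehicle control cultures reached saturation at 30 °C; 1 = growth at the plate median or of vehicle wells; lower values mean less growth of the strain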
Details: S. cerevisiae deletion strains, growth OD

Measured: normalized growth

CC(C)CCCC(C)[C@H]1CCC2C3CC=C4CC(=O)CC[C@]4(C)C3CC[C@@]21C (stereo not given in full)
active: locus YLR262C, strain YPT6 (second series), active compounds read low 0.855 | locus YLR418C, strain cdc73, active compounds read low 0.753 | locus YNL307C, strain MCK1, active compounds read low 0.842
inactive: locus YAL021C, strain ccr4, active compounds read low 0.976 | locus YAL026C, strain drs2, active compounds read low 0.985 | locus YAL030W, strain snc1, active compounds read low 0.989 | locus YBL061C, strain skt5, active compounds read low 1 | locus YBR009C, strain hhf1, active compounds read low 1.04 | locus YBR021W, strain FUR4, active compounds read low 0.962 | locus YBR023C, strain chs3, active compounds read low 0.988 | locus YBR171W, strain sec66, active compounds read low 0.992 | locus YBR229C, strain ROT2, active compounds read low 0.961 | locus YBR231C, strain swc5, active compounds read low 1.01 | locus YBR279W, strain paf1, active compounds read low 1 | locus YCL011C, strain gbp2, active compounds read low 0.986 | locus YCL016C, strain dcc1, active compounds read low 1 | locus YCL029C, strain bik1, active compounds read low 0.999 | locus YCL061C, strain MRC1, active compounds read low 0.99 | locus YCL069W, strain vba3, active compounds read low 0.994 | locus YCR088W, strain abp1, active compounds read low 0.99 | locus YDL005C, strain med2, active compounds read low 0.99 | locus YDL035C, strain GPR1, active compounds read low 0.953 | locus YDL040C, strain nat1, active compounds read low 0.975 | locus YDL074C, strain BRE1, active compounds read low 0.937 | locus YDL101C, strain DUN1, active compounds read low 0.971 | locus YDL185W, strain tfp1, active compounds read low 0.982 | locus YDL192W, strain arf1, active compounds read low 0.932 | locus YDR001C, strain nth1, active compounds read low 0.99 | locus YDR069C, strain doa4, active compounds read low 1 | locus YDR101C, strain arx1, active compounds read low 1.03 | locus YDR137W, strain rgp1, active compounds read low 0.895 | locus YDR150W, strain NUM1, active compounds read low 0.978 | locus YDR159W, strain sac3, active compounds read low 0.999 | locus YDR162C, strain NBP2, active compounds read low 0.939 | locus YDR195W, strain ref2 1.03 | locus YDR297W, strain sur2, active compounds read low 0.994 | locus YDR318W, strain mcm21, active compounds read low 0.922 | locus YDR334W, strain swr1, active compounds read low 0.968 | locus YDR335W, strain msn5, active compounds read low 0.984 | locus YDR388W, active compounds read low 0.964 | locus YDR392W, strain spt3, active compounds read low 0.932 | locus YDR502C, strain sam2, active compounds read low 0.947 | locus YEL003W, strain gim4, active compounds read low 0.987 | locus YEL037C, strain rad23, active compounds read low 0.986 | locus YEL061C, strain CIN8 (second series), active compounds read low 0.991 | locus YEL061C, strain CIN8, active compounds read low 0.988 | locus YER015W, strain faa2, active compounds read low 0.992 | locus YER016W, strain bim1, active compounds read low 0.987 | locus YER110C, active compounds read low 0.98 | locus YER111C, strain swi4, active compounds read low 0.997 | locus YER155C, strain BEM2 (second series), active compounds read low 1.01 | locus YER155C, strain BEM2, active compounds read low 1.01 | locus YER167W, strain BCK2, active compounds read low 0.993 | locus YFR010W, strain ubp6, active compounds read low 0.991 | locus YGL078C, strain dbp3, active compounds read low 0.98 | locus YGL086W, strain mad1, active compounds read low 0.997 | locus YGL167C, strain pmr1, active compounds read low 0.996 | locus YGL173C, strain kem1, active compounds read low 0.995 | locus YGL227W, strain vid30, active compounds read low 0.995 | locus YGL240W, strain doc1, active compounds read low 1.04 | locus YGL248W, strain PDE1, active compounds read low 0.922 | locus YGL253W, strain hxk2, active compounds read low 0.976 | locus YGR135W, strain pre9, active compounds read low 0.942 | locus YGR252W, strain gcn5, active compounds read low 0.839 | locus YHR013C, strain ard1, active compounds read low 0.989 | locus YHR027C, strain rpn1, active compounds read low 0.987 | locus YHR030C, strain SLT2, active compounds read low 1 and 1.02 | locus YHR079C, strain IRE1 (second series), active compounds read low 0.992 | locus YHR079C, strain IRE1, active compounds read low 0.997 | locus YHR094C, strain hxt1, active compounds read low 0.986 | locus YHR129C, strain ARP1, active compounds read low 0.974 | locus YHR142W, strain chs7, active compounds read low 0.903 | locus YHR200W, strain rpn10, active compounds read low 0.958 | locus YIL066C, strain RNR3, active compounds read low 0.952 | locus YIL073C, strain SPO22, active compounds read low 0.936 | locus YIL125W, strain kgd1, active compounds read low 0.987 | locus YIR030C, strain dcg1, active compounds read low 0.979 | locus YJL092W, strain hpr5, active compounds read low 0.978 | locus YJL095W, strain BCK1 (second series), active compounds read low 0.989 | locus YJL095W, strain BCK1, active compounds read low 0.83 and 1 | locus YJL115W, strain asf1, active compounds read low 0.974 | locus YJL129C, strain trk1, active compounds read low 0.935 | locus YJL134W, strain LCB3, active compounds read low 0.982 | locus YJL154C, strain vps35, active compounds read low 0.993 | locus YJL164C, strain tpk1, active compounds read low 0.95 | locus YJL166W, strain qcr8, active compounds read low 0.986 | locus YJL168C, strain set2, active compounds read low 0.996 | locus YJL187C, strain SWE1 (second series), active compounds read low 0.968 | locus YJL187C, strain SWE1, active compounds read low 1 | locus YJR043C, strain POL32, active compounds read low 0.958 | locus YJR066W, strain TOR1, active compounds read low 0.928 | locus YJR075W, strain HOC1, active compounds read low 0.968 | locus YKL009W, strain mrt4, active compounds read low 0.943 | locus YKL068W, active compounds read low 0.993 | locus YKL085W, strain MDH1 (second series), active compounds read low 0.99 | locus YKL085W, strain MDH1, active compounds read low 0.99 | locus YKL160W, strain elf1, active compounds read low 0.965 | locus YKL190W, strain CNB1, active compounds read low 0.984 | locus YKR001C, strain vps1, active compounds read low 0.914 | locus YKR026C, strain gcn3, active compounds read low 0.993 | locus YKR091W, strain srl3, active compounds read low 0.994 | locus YLL001W, strain dnm1, active compounds read low 0.988 | locus YLL026W, active compounds read low 0.988 | locus YLL041C, strain sdh2, active compounds read low 0.981 | locus YLR027C, strain aat2, active compounds read low 0.981 | locus YLR039C, strain RIC1, active compounds read low 0.696 | locus YLR058C, strain SHM2, active compounds read low 0.967 | locus YLR102C, strain apc9, active compounds read low 0.989 | locus YLR113W, strain HOG1, active compounds read low 0.91 | locus YLR221C, strain rsa3, active compounds read low 0.949 | locus YLR258W, strain gsy2, active compounds read low 1.01 | locus YLR262C, strain YPT6, active compounds read low 0.66 | locus YLR268W, strain sec22, active compounds read low 0.974 | locus YLR320W, strain mms22, active compounds read low 0.999 | locus YLR330W, strain CHS5, active compounds read low 0.985 | locus YLR342W, strain FKS1 (second series), active compounds read low 0.946 | locus YLR342W, strain FKS1, active compounds read low 1.01 | locus YLR357W, strain rsc2, active compounds read low 1.02 | locus YLR370C, strain arc18, active compounds read low 0.99 | locus YLR371W, strain rom2, active compounds read low 0.989 | locus YLR384C, strain iki3, active compounds read low 0.995 | locus YML016C, strain PPZ1, active compounds read low 0.996 | locus YML032C, strain rad52, active compounds read low 0.91 | locus YML120C, strain ndi1, active compounds read low 0.949 | locus YML124C, strain tub3, active compounds read low 0.995 | locus YMR058W, strain fet3, active compounds read low 0.981 | locus YMR078C, strain ctf18, active compounds read low 0.981 | locus YMR125W, strain sto1, active compounds read low 0.985 | locus YMR129W, active compounds read low 1 | locus YMR205C, strain PFK2, active compounds read low 1.03 | locus YMR223W, strain ubp8, active compounds read low 0.925 | locus YMR231W, strain pep5, active compounds read low 1 | locus YMR307W, strain GAS1, active compounds read low 0.875 | locus YNL067W, strain RPL9B, active compounds read low 0.987 | locus YNL071W, strain lat1, active compounds read low 0.978 | locus YNL183C, strain NPR1, active compounds read low 0.937 | locus YNL209W, strain ssb2, active compounds read low 1 | locus YNL233W, strain BNI4, active compounds read low 0.932 | locus YNL248C, strain rpa49, active compounds read low 0.93 | locus YNL250W, strain rad50, active compounds read low 0.965 | locus YNL271C, strain bni1, active compounds read low 0.977 | locus YNL298W, strain CLA4, active compounds read low 0.979 | locus YNL322C, strain KRE1 (second series), active compounds read low 0.99 | locus YNL322C, strain KRE1, active compounds read low 0.991 | locus YNR049C, strain mso1, active compounds read low 0.986 | locus YNR052C, strain pop2, active compounds read low 0.98 | locus YOL006C, strain TOP1, active compounds read low 1.01 | locus YOL012C, strain htz1 1.02 | locus YOL147C, strain pex11, active compounds read low 0.989 | locus YOR001W, strain rrp6, active compounds read low 0.933 | locus YOR061W, strain CKA2, active compounds read low 0.954 | locus YOR069W, strain VPS5, active compounds read low 0.988 | locus YOR070C, strain gyp1, active compounds read low 0.978 | locus YOR080W, strain dia2, active compounds read low 0.996 | locus YOR083W, strain WHI5, active compounds read low 0.944 | locus YOR106W, strain vam3, active compounds read low 0.965 | locus YOR136W, strain idh2, active compounds read low 0.993 | locus YOR144C, strain elg1, active compounds read low 0.993 | locus YOR184W, strain ser1, active compounds read low 0.945 | locus YOR231W, strain MKK1, active compounds read low 0.965 | locus YOR265W, strain rbl2, active compounds read low 0.986 | locus YOR270C, strain vph1, active compounds read low 0.922 | locus YOR290C, strain snf2, active compounds read low 0.959 | locus YOR316C, strain cot1, active compounds read low 0.988 | locus YPL051W, strain arl3, active compounds read low 0.956 | locus YPL078C, strain atp4, active compounds read low 0.951 | locus YPL106C, strain sse1, active compounds read low 1.03 | locus YPL240C, strain hsp82, active compounds read low 0.989 | locus YPL241C, strain CIN2, active compounds read low 0.995 | locus YPL256C, strain CLN2, active compounds read low 1.01 | locus YPR119W, strain clb2, active compounds read low 1 | locus YPR141C, strain kar3, active compounds read low 0.988 | locus YPR163C, strain tif3, active compounds read low 0.977 | locus YPR167C, strain met16, active compounds read low 0.96 | strain wtn01, active compounds read low 1.02
